Source: PubChem BioAssay (NCATS)
Inconclusive results are not listed. A number with no mark means an inactive call. Activity calls are given as the source filed them. Calls come from the whole dose curve; as a rule, active = well fitted cell-killing curve with a large enough effect; inconclusive = small, poorly fitted or top-dose-only effect, or effect the other way; inactive = no such curve, though single readings can be large or run the other way.

Test: Viability qHTS for spleen associated tyrosine kinase inhibitor (SYKi) drug resistant MV4-11 cells (AID 1963824); note: nearly all actives have a fitted effect of over 35% in size
Conditions: SYKi-resistant MV4-11 viability, CellTiter-Glo, 72 h; series mostly up to 45 µM; viability, % of control: at the top concentration
Procedure, shortened: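 SYK inhibitor-resistant MV4-11 AML cells, 500 per well, added to predispensed compounds and incubated 72 hr at 37 C, 5% CO2. Viability measured by CellTiter-Glo luminescence after 10 min at room temperature.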
Potency is the fitted concentration of half-maximal effect.

Structure (SMILES)	Potency	viability, % of control
Nc1nc(N)c2nc(-c3cccc(O)c3)cnc2n1	2.06 µM (active)	
COc1ccccc1-n1c(SCC(=O)Nc2nc3ccc(C)cc3s2)nc2c(c1=O)SCC2		83.7% [at 17.3 µM]
Cc1ccc(-c2c(-c3nn(C)c4ncnc(N5CCC(N6CCCCC6)C5)c34)cnn2C)cc1 (centres undefined)		79.7%
COc1cc([C@H]2OC[C@]3(OC(C)=O)[C@@H](c4ccc(O[C@@H]5O[C@H](CO)[C@@H](O)[C@H](O)[C@H]5O)c(OC)c4)OC[C@H]23)ccc1O		113% [at 17.3 µM]
Oc1cccc(C2NC(=S)Nc3cccc(F)c32)c1 (centres undefined)	2.91 µM (active)	
CC(C)CN(CC(=O)N(CCCN1CCCC1=O)CC(N)=O)C(=O)CNCCc1ccccc1F		94.1%
CCCc1[nH]nc2c1C(c1cc(Cl)cc(Cl)c1O)C(C#N)=C(N)O2 (centres undefined)	16.4 µM (active)	
CCOc1ncc(S(=O)(=O)N2CCN(CC)CC2)cc1-c1nc2c(CC)n(CCOC)nc2c(=O)[nH]1		87.6%
CC(=O)OC(C)C(C)(O)C(=O)O[C@@H]1CC[C@]2(C)CC(=O)C(=C(C)C)C[C@H]2[C@]1(C)OC(C)=O (some centres undefined)		92.1% [at 17.3 µM]
COc1ccc(Cl)cc1[C@@]1(F)C(=O)Nc2cc(C(F)(F)F)ccc21	6.51 µM (active)	
COc1c2ccoc2cc2oc(CO[C@@H]3O[C@H](CO)[C@@H](O)[C@H](O)[C@H]3O)cc(=O)c12		93%
O=C(Nc1ccc(C(O)(C(F)(F)F)C(F)(F)F)cc1)c1ccc(C(F)(F)F)cc1	1.84 µM (active)	
C=C1CN(Cc2ccc(C(=O)Nc3ccccc3N)cc2)C(=O)c2ccccc21	0.517 µM (active)	
O=C1NC2CCc3nc4ccccc4c(=O)n3C2=Nc2ccccc21 (centres undefined)		84%
CC1OC(OC2C(C)OC(OC3C(OC(=O)/C=C/c4ccc(O)cc4)C(CO)OC(OC4(COC(=O)/C=C/c5ccc(O)cc5)OC(CO)C(O)C4O)C3OC3OCC(O)(CO)C3O)C(O)C2O)C(O)C(O)C1O (centres undefined)		112% [at 9.25 µM]
COC(=O)C[C@@H]1C(C(=O)O)=CO[C@@H](O[C@@H]2O[C@H](CO)[C@@H](O)[C@H](O)[C@H]2O)/C1=C\COC(=O)/C=C/c1ccc(O)c(OC)c1		91.8% [at 17.3 µM]
Cc1cc(C(=O)Nc2cccc(C(=O)Nc3cccc(C(F)(F)F)c3)c2)on1		99.4%
COc1ccc(C2=NC(c3ccc(Cl)cc3)C(c3ccc(Cl)cc3)N2C(=O)N2CCNC(=O)C2)c(OC(C)C)c1 (centres undefined)	18.4 µM (active)	
CC1(C)CCC[C@@]2(C)[C@H]1[C@H](O)C=C(CO)[C@]2(O)CO		100%
CC(C)C1(O)C=C2C(=O)CC3C(C)(C(=O)O)CCCC3(C)C2CC1 (centres undefined)		111%

Structure (SMILES)	Potency	viability, % of control
CC1=C2CC(=O)C(C)CC/C=C(\C)CC2(O)OC1=O (centres undefined)		97.5%
CC(/C=C/C=C(\C)C(=O)O[C@@H]1O[C@H](CO[C@@H]2O[C@H](CO)[C@@H](O)[C@H](O)[C@H]2O)[C@@H](O)[C@H](O)[C@H]1O)=C\C=C\C=C(C)\C=C\C=C(/C)C(=O)O[C@@H]1C[C@](O)(C(=O)O)C[C@@H](O)[C@H]1OC(=O)/C=C/c1ccc(O)c(O)c1		91.1% [at 9.25 µM]
CC(=O)c1ccc2c(c1)N(CCCN1CCC(CCO)CC1)c1ccccc1S2	18.8 µM (active)	
CN(CCc1ccc(Nc2ncc(-c3cccnc3)s2)cc1)Cc1ccccc1	0.651 µM (active)	
Cc1cccc(Nc2cc(Cl)nc(SCC(=O)O)n2)c1C		83.1%
CC(C)(O)C1CCC(C)(C2CCC3(C)C4CCC5C(C)(C(=O)OC6OC(CO)C(O)C(O)C6O)C(O)CC(O)C56CC46CCC23C)O1 (centres undefined)		94.6% [at 17.3 µM]
NC(=O)CCCSc1nc(N)nc(-c2c(Cl)cc3c4c(cccc24)COC3)n1	0.092 µM (active)	
O=C1C(Cc2ccc(O)cc2)N2C(=O)CCN(C(=O)NCc3ccccc3)C2CN1Cc1cccc2ccccc12 (centres undefined)	1.84 µM (active)	
CC(O)C(O)/C=C/C=C/C(=O)O[C@@H]1C=C2COC(=O)[C@]2(O)[C@@]2(C)CCCC(C)(C)C12 (some centres undefined)		73% [at 17.3 µM]
C[C@@H]1[C@H]2[C@H](O[C@@H]3O[C@H](CO)[C@@H](O)[C@H](O)[C@H]3O)OC=C(C(=O)O)[C@H]2C[C@@H]1OC(=O)/C=C/c1ccc(O)cc1		111% [at 17.3 µM]
CCOC(=O)[C@@H](N)Cc1ccc(-c2cc(O[C@H](c3ccc(Cl)cc3-n3ccc(C)n3)C(F)(F)F)nc(N)n2)cc1	4.17 µM (active)	
CC1(C)CC[C@]2(C(=O)O[C@@H]3O[C@H](CO[C@@H]4O[C@H](CO)[C@@H](O)[C@H](O)[C@H]4O)[C@@H](O)[C@H](O[C@@H]4O[C@H](CO)[C@@H](O)[C@H](O)[C@H]4O)[C@H]3O)CC[C@]3(C)C(=CCC4[C@@]5(C)CC[C@H](O[C@@H]6OC[C@@H](O)[C@H](O)[C@H]6O)[C@@](C)(C(=O)O)C5CC[C@]43C)[C@@H]2C1 (some centres undefined)		108% [at 9.25 µM]
CC[C@H](C)/C=C(C)/C=C/C1=CC2=C(Cl)C(=O)[C@](C)(O)[C@H](OC(C)=O)[C@H]2CO1	7.18 µM (active)	
CSCC1OC(n2cnc3c(=O)[nH]cnc32)C(O)C1O (centres undefined)		109%
CC(C)(O)C1=CCC23COC(C2)C(O)(C(=O)O)CCC13 (centres undefined)		114%
CC(C)=CCC[C@](C)(O)[C@H]1CC[C@]2(C)[C@@H]1[C@H](O)CC1[C@@]3(C)CC[C@H](O)C(C)(C)[C@@H]3[C@@H](O[C@@H]3O[C@H](CO)[C@@H](O)[C@H](O)[C@H]3O[C@@H]3O[C@H](CO)[C@@H](O)[C@H](O)[C@H]3O)C[C@]12C (some centres undefined)		87.7% [at 17.3 µM]
NCCCC[C@H](NC(=O)[C@@H]1Cc2ccccc2CN1C(=O)CCC(=O)c1ccccc1)C(=O)NCC(c1ccccc1)c1ccccc1	13 µM (active)	
COC(=O)C1=CO[C@@H](O[C@@H]2O[C@H](CO)[C@@H](O)[C@H](O)[C@H]2O)[C@H]2[C@@H]1CC(OC)O[C@@H]2C (some centres undefined)		111% [at 17.3 µM]
C=CC(C)(O)CC/C=C(\C)C(=O)OC1C(O)C(CO)OC(OC(=O)C23CCC(C)(C)CC2C2=CCC4C5(C)CCC(OC6OC(COC7OCC(OC(C)=O)C(O)C7OC7OC(COC(C)=O)C(O)C(O)C7OC(C)=O)C(O)C(O)C6OC6OCC(O)C(O)C6O)C(C)(C)C5CCC4(C)C2(C)C(O)C3O)C1OC1OCC(OC2OCC(O)C(OC3OCC(O)C(O)C3O)C2O)C(O)C1O (centres undefined)	1.78 µM (active)	
